Screening data from PubChem.
Most compounds without a hit are left out; they make up all but 2.4% or so of the library.
D2 PAM-1: positive allosteric modulators of human D2 dopamine receptor | P14416 | DiscoveRx D2 beta-arrestin cells, luminescence, 90 min; 100% = 57 uM dopamine signal | potentiation, % (test concentration not listed) | actives 0.23% (n = 360,000) | AID 624464; in the data active = potentiation above about 50%
Target sequence (P14416 whole entry, looked up): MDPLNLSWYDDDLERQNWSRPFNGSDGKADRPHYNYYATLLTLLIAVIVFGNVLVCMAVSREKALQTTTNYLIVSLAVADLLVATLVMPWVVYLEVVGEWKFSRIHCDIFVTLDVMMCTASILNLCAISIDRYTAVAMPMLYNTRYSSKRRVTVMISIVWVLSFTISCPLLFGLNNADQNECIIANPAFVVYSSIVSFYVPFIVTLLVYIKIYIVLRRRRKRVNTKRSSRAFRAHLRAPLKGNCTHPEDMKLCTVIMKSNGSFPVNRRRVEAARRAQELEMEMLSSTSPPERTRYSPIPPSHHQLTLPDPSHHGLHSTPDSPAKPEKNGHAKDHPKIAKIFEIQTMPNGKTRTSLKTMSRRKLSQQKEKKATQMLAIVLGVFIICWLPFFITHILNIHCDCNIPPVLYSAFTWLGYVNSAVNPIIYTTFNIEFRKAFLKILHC
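D2 cells co-treated with compound plus 50 nM dopamine (EC20) for 90 min at 37 deg C to detect potentiation. Beta-arrestin recruitment was read as enzyme-fragment luminescence after 1 h at ambient temperature. Full response was set by 57 uM dopamine.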
D2 ag-1: agonists of human D2 dopamine receptor. P14416. HEK293 T-REx D2 cells, calcium flux agonist mode. activation, % at 2 µM. actives 0.53% (n = 340,000). AID 485358;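 active = activation over 3 SD above normal in the single-dose calcium agonist read, cut at about 30% in these data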; also: 0% is about no effect
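HEK293 Trex D2 cells, tetracycline-induced, o/n 30 C 5% CO2; no-wash Ca dye, RT 30–90 min; 10-cycle baseline, 23 nl cpd added, kinetic Ca read 180 s; agonist hits = positive Ca response.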
D2 PAM-2: positively modulates the human D2 dopamine receptor allosterically; AID 485347; actives 0.34% (n = 340,000); HEK293 T-REx D2, calcium flux, EC20 dopamine potentiation; potentiation, % at 10 µM;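 active = potentiation over 3 SD above the plate norm, cut at about 30% in these data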; also: 0% is about no effect
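Potentiation of an EC20 dopamine calcium response is measured in a force-coupled, tetracycline-inducible Hek293 Trex D2 line. Compound-only kinetic reads over 180 s flag agonists before dopamine addition.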
D2 antagonist: antagonists of human D2 dopamine receptor | P14416 | HEK293 TREx D2 cells, calcium flux, dopamine EC80 | inhibition, % at 10 µM | actives 2% (n = 340,000); in the data active = inhibition above about 30%; inactive = below that, where a call was filed; also: 0% is about no effect
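Calcium flux kinetic readout in an inducible HEK293 TREx D2 line plated overnight at 30 C. After 180 s compound exposure, an EC80 dopamine challenge follows with another 180 s kinetic read to detect antagonism.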
D2 ag-2: agonists of human D2 dopamine receptor (beta-arrestin) | DiscoveRx PathHunter D2 beta-arrestin, luminescence, 90 min; 100% = 57 uM dopamine signal | activation, % (no concentration beside the values) | actives 0.084% (n = 360,000); in the data active = activation above about 40%
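DiscoveRx PathHunter D2 beta-arrestin cells (2,100/well) attached overnight, then compound-stimulated 90 min at 37 C in HBSS/10 mM HEPES/0.1% Tween-20 buffer; beta-galactosidase complementation read by luminescence after 1 h at ambient temperature. Dopamine 57 uM final (EC100) as control.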
Active calls of the source: *; ? = inconclusive; · = not tested or not shown; ! = not confirmed by another sample.

SMILES	D2 PAM-1	D2 ag-1	D2 PAM-2	D2 antagonist	D2 ag-2
Cc1nn2c(=O)cc(COC(=O)COc3ccccc3C)nc2s1	·	·	11.2	·	·
CC(=O)Nc1ccc(S(=O)(=O)NCC2CCCO2)cc1 (stereo unspecified)	-2.5	·	·	·	1.2
CCOc1cc(C2c3c(oc4ccccc4c3=O)C(=O)N2Cc2ccc3c(c2)OCO3)ccc1O (stereo unspecified)	·	5.5	13.6	·	·
Cc1ccccc1OCc1nc(-c2ccc(NC(=O)c3ccco3)cc2)no1	6.3	-1.5	42.6*	-31.4	7.1
CC(=O)c1ccc(OCC(O)CN(C)CCOc2ccc(Br)cc2)cc1 (stereo unspecified)	-8.9	2.8	-25.8	43.8*	2.2
CC(=O)Nc1ccc(NC(=O)C(C)Sc2nnc(C3CC3)n2-c2ccccc2)cc1 (stereo unspecified)	-2.4	0.0	-4.0	5.9	-2.1
Cc1cccc(N2CCN(C(=O)Cn3nc(C)c4sc5ccccc5c4c3=O)CC2C)c1 (stereo unspecified)	·	·	-16.1	·	·
CCOc1cc(/C=N/Nc2nc(-c3cccc(S(=O)(=O)N4CCCC4)c3)cs2)ccc1O	118.7*	-0.8	4.7	-5.0	?
O=c1c2cc(NC(=S)NCCCN3CCC(Cc4ccccc4)CC3)ccc2nc2n1CCCCC2	-31.0	4.0	-32.7	51.8*	-3.4
CCN(CC)C(=O)CSc1nc2nc(C)cc(C)c2c(=O)[nH]1	-2.2	-0.3	-5.6	-15.1	2.1
CN(C(=O)CSc1nnc(COc2ccccc2)o1)c1ccccc1	·	-1.5	-1.3	·	·
CC(C)C(=O)n1nc(-c2cccnc2)nc1NCc1ccc(F)cc1	-3.3	-0.4	45.8*	-1.3	1.6
CC(C)C[C@H]1CN=C(Nc2ccccc2)N1CCc1ccc(F)cc1	-67.1	59.4*	-18.0	73.5*	-0.7
O=Cc1cc(Cl)ccc1OCCN1CCC(Cc2ccccc2)CC1	-14.8	0.5	-19.0	50.9*	-1.7
Cc1cc(CC(=O)O)n(C)c1C(=O)c1ccc(Cl)cc1	7.3	1.5	18.2	4.6	-2.3
Cc1cc(OCC(=O)O/N=C(\N)Cc2cccs2)ccc1Br	-2.1	-0.2	2.4	48.7*	2.4
O=C(N=NC(=O)c1ccc2c(O)n(C3CCCCC3)c(O)c2c1)c1cccnc1	-8.4	1.0	39.9*	-21.6	-4.8
O=C(NC1=NCCS1)c1cccc(S(=O)(=O)N2CCOCC2)c1	-4.2	-0.3	-8.3	34.5*	0.3
O=C(c1ccc2c(=O)n3c(nc2c1)CCCCC3)N1CCN(c2ccc(F)cc2)CC1	2.3	0.4	3.3	-0.5	-1.1
O=C(NC1=NCCS1)C12CC3CC(CC(C3)C1)C2	-8.8	-0.3	-8.8	50.1*	3.0
C/C(=N\NC(=O)c1cc2ccccc2cc1O)c1ccc2c(c1)OCO2	13.3	0.7	-3.1	33.3*	-5.9
COc1ccc(/C=N/NC(=O)c2ccc(Br)cc2)c(OC)c1	-19.5	0.5	-28.4	33.1*	-0.2
CCC(CC)NC(=O)CN1CCN(S(=O)(=O)c2ccc(Br)s2)CC1	50.2*	-0.8	0.2	-4.2	1.9
CCOc1ccccc1NC(=O)Cn1c(=O)n(Cc2ccc(OC)cc2)c(=O)c2oc3ccccc3c21	·	0.0	-5.3	·	·
O=C(c1cccc(S(=O)(=O)N2CCOCC2)c1)N1CCN(S(=O)(=O)c2cccs2)CC1	-5.7	3.6	-0.5	41.6*	-3.2
SMILES	D2 PAM-1	D2 ag-1	D2 PAM-2	D2 antagonist	D2 ag-2
CC(=O)c1cccc(CN2CCN(Cc3ccc(C)cc3)C(CCO)C2)c1 (stereo unspecified)	-31.8	0.5	-27.3	54.6*	-6.1
CCOc1ccc(N2CC(C(=O)Nc3ccc(S(=O)(=O)Nc4nccs4)cc3)CC2=O)cc1 (stereo unspecified)	16.9	0.6	2.2	31.9*	-1.5
CCOC(=O)c1ccc(Nc2nnc(C(C)(C)C)c(=O)[nH]2)cc1	-9.7	-0.1	0.1	53.1*	-0.5
CC12CN3CC(C)(CN(C1)C3c1ccc(Br)cc1O)C2 (stereo unspecified)	-12.5	0.7	-22.1	36.1*	-2.9
O=C(CN1CCC(O)(c2ccccc2F)CC1)NCCc1c[nH]c2ccccc12	-23.3	0.0	-25.8	86.0*	-0.3
Cc1ccc(C(=O)N2CCCC(CCC(=O)N3CCN(c4ccccn4)CC3)C2)cc1 (stereo unspecified)	-7.4	-0.4	5.4	4.2	-0.9
COc1ccc(S(=O)(=O)N2CC=C(c3ccccc3)CC2)cc1OC	-25.0	·	·	·	-2.3
O=C1c2ccccc2C(=O)N1CCc1nc2ccccc2c(=O)n1Cc1ccco1	4.0	0.6	1.1	40.4*	-3.4
CCOc1ccccc1C(=O)NC(C(=O)Nc1cccc(S(N)(=O)=O)c1)C(C)C (stereo unspecified)	-16.5	-0.4	-3.6	33.2*	-1.7
C1CCC(NC2=NCCO2)CC1	-8.9	·	·	·	-1.2
Cn1c(=O)c2c(nc(N3CCN(c4ccc([N+](=O)[O-])cc4)CC3)n2C)n(C)c1=O	-4.8	0.4	2.5	33.5*	-18.9
N#Cc1cccc(Oc2ccc(S(=O)(=O)N3CCCC3)cn2)c1	0.9	-0.8	-10.5	35.2*	-2.3
CC(C)c1ccc(OCC(=O)Nc2ccc(S(=O)(=O)Nc3ncccn3)cc2)cc1	·	-1.8	5.0	·	·
CCOC(=O)c1cc(-c2ccc(C)cc2)n(CCC(=O)Nc2cc(Cl)ccc2C)c1C	·	0.3	25.1	·	·
CC(c1ccco1)N(C(=O)c1ccccc1F)c1ccccn1 (stereo unspecified)	-1.1	-0.3	1.3	-0.7	0.5
O=S(=O)(Nc1cccc(-c2ccc(N3CCOCC3)nn2)c1)c1ccc(F)cc1F	·	-0.2	-5.8	·	·
O=C(/C=C/c1ccco1)NCCc1ccccc1	0.2	-0.3	-6.2	31.7*	-2.7
CCc1ccccc1NC(=O)Cn1nnc(-c2nc(-c3ccncc3)no2)c1N	·	0.8	-1.0	·	·
COc1ccc(C(=O)NC(=S)Nc2ccccc2N2CCOCC2)cc1[N+](=O)[O-]	-33.9	0.3	17.9	39.1*	-5.6
COc1cc(CC(=O)OCC(=O)NC(C)c2ccccc2)cc(OC)c1OC (stereo unspecified)	14.7	·	·	·	1.5
COc1ccccc1C=NNC(=O)NN=Cc1ccccc1OC	-10.6	·	·	·	-1.7
Cc1ccsc1C(=O)N1CCC1(C)C(=O)NCc1cccnc1 (stereo unspecified)	-2.0	·	·	·	-3.3
O=C1Cc2cc(S(=O)(=O)NCc3ccccc3Cl)cc3c2N1CCC3	-2.6	0.0	33.9*	11.1	-2.1
Cn1nnnc1NCc1ccccc1F	-11.7	-0.3	9.0	0.7	-3.8
